Test results reported in PubChem BioAssay (NCATS).
Inconclusive results are not listed. A call without a number means that no potency is given here. Unmarked numbers belong to inactive results. The source made the active and inactive calls. The call rests on the fitted dose curve; in most records, active means well fitted curve in the direction sought with a large enough effect; inconclusive means small, poorly fitted or top-dose-only effect, or another doubt; inactive means no such curve, though single readings can be large; an effect the other way counts as inactive or inconclusive.

Key:
[1] = molecular target: Cellular tumor antigen p53 (Homo sapiens) (UniProt P04637); assay: Primary qHTS for small molecule compounds that upregulate eGFP-tagged delta133p53alpha (in N-terminal) cells. (AID 2060322); conditions: NCI-H358 eGFP-delta133p53alpha fluorescence, 24 h; activation: hits give high values; further: nearly all actives have a fitted effect of over 75% in size; further: potency means the concentration at half of the fitted maximal effect;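 on activation: cells pre-induced with doxycycline then dosed without doxycycline; series mostly up to about 56 µM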
Outline: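 NCI-H358 cells pre-induced 24 h with 10 ng/ml doxycycline for eGFP-delta133p53alpha, plated dox-free and exposed 24 h at 37C to titrated compounds. Fixed, Hoechst-stained; gated GFP peak intensity by laser scanning cytometry, normalized to DMSO (0%) and 57.5 uM 5-azacytidine (100%).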

[2] = molecular target: Aldehyde dehydrogenase, mitochondrial (Homo sapiens) (UniProt P05091); assay: qHTS for Inhibitors of the Aldehyde Dehydrogenase Family (ALDH2) Primary screen (AID 2061308); further: nearly all actives have a fitted effect of over 55% in size
[3] = molecular target: Retinaldehyde dehydrogenase 3 (Homo sapiens) (UniProt P47895); assay: qHTS for Inhibitors of the Aldehyde Dehydrogenase Family (ALDH1A3) Primary screen (AID 2061315)

Cellular tumor antigen p53 (Homo sapiens), sequence (P04637 whole entry, looked up): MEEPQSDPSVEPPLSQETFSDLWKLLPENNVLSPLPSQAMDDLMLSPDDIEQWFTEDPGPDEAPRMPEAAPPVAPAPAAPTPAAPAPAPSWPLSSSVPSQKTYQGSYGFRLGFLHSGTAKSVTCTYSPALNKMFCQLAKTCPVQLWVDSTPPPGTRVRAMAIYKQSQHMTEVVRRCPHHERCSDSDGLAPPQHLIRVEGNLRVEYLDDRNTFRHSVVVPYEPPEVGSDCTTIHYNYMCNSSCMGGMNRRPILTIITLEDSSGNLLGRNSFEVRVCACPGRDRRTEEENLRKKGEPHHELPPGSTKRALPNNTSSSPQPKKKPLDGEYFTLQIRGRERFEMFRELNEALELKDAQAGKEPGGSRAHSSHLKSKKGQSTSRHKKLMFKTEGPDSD

| SMILES | activation [1] | Potency [2] | Potency [3] | activity change, negative = inhibition [2] | activity change, negative = inhibition [3] | Potency [1] |
| --- | --- | --- | --- | --- | --- | --- |
| C/C(=C\CC[C@H](CO)[C@@H]1CC[C@]2(C)C3=C(CC[C@@]12C)[C@@]1(C)CCC(=O)C(C)(C)C1CC3)C(=O)O (some centres undefined) | -4.58% | inactive | inactive | – | – | – |
| COc1ccc(NC(=O)C2C[C@H](C)CC[C@H]2C(C)C)cc1 (some centres undefined) | 5.67% | inactive | inactive | – | – | – |
| O=C(O)c1ccnc(-c2cc(C(=O)NCCc3ccccc3)ccn2)c1 | 4.47% | inactive | inactive | – | – | – |
| CC(C)(C)c1ccc(S(=O)(=O)Nc2ccc(Cl)cc2C(=O)c2cc[n+]([O-])cc2)cc1 | -16.3% | inactive | inactive | – | – | – |
| CN1CCN(C(=O)c2ccc3cc(CCNc4ncnc5ccc(C#N)cc45)ccc3c2)CC1 | -12.3% | inactive | inactive | – | – | – |
| CCN(CC)C(=O)c1ccc(Nc2nc(OCC3CCCCC3)c3[nH]cnc3n2)cc1 | 8.04% | inactive | inactive | – | – | – |
| COC(=O)CC[C@@H](C)C1CCC2C3CCC4C[C@H](OC(C)=O)CCC4(C)C3C[C@H](O)C21C (some centres undefined) | 3.67% | inactive | inactive | – | – | – |
| CC1(C)CC2=C3C=CC4C5(C)CCC(O)C(C)(C)C5CCC4(C)C3(C)CCC2(C)C(O)C1 (centres undefined) | -8.04% | inactive | inactive | – | – | – |
| C[C@]12CCC[C@](C)(C(=O)O)C1CCC13CC(CO)C(CCC12)C3 (some centres undefined) | -19.1% | inactive | inactive | – | – | – |
| Cn1cc(C2=C(c3coc4ccccc34)C(=O)NC2=O)c2cc(Br)ccc21 | -23.2% | inactive | inactive | – | – | – |
| COc1cn(-c2ccc(-n3cccn3)cc2F)nc(-c2ccnn2-c2ccccc2)c1=O | 0% | inactive | inactive | – | – | – |
| C=Cc1ccc(O[C@@H]2O[C@H](CO[C@@H]3O[C@@H](C)[C@H](O)[C@@H](O)[C@H]3O)[C@@H](O)[C@H](O)[C@H]2O)cc1 | 0.893% | inactive | inactive | – | – | – |
| C/C=C(\C)C(=O)O[C@H]1C[C@](C)(O)[C@H]2CC=C(C)[C@H]2[C@@H]2OC(=O)[C@H](C)[C@H]21 | -15.2% | inactive | inactive | – | – | – |
| COc1ccc(-n2[nH]c3c(cnc4ccccc43)c2=O)cc1 | -9.55% | inactive | inactive | – | – | – |
| CC1(C)CCC2(C(=O)OC3OCC(O)C(O)C3O)CCC3(C)C(=CCC4C5(C)CC(O)C(OC6OC(COC7OCC(O)C(O)C7O)C(O)C(O)C6O)C(C)(C)C5CCC43C)C2C1 (centres undefined) | 4.46% | inactive | inactive | – | – | – |
| COc1ccc(C2C(C(=O)O)C(C(=O)O)C2c2ccc(OC)cc2O[C@@H]2O[C@H](CO)[C@@H](O)[C@H](O)[C@H]2O)c(O[C@@H]2O[C@H](CO)[C@@H](O)[C@H](O)[C@H]2O)c1 (some centres undefined) | 7.63% | inactive | inactive | – | – | – |
| C=C1CO[C@@]2(O[C@H]3CC4C5CC=C6C[C@@H](O)C[C@@H](O[C@@H]7OC[C@H](O)[C@H](O[C@@H]8OC[C@@H](O)[C@H](O)[C@H]8O)[C@H]7O[C@@H]7O[C@@H](C)[C@H](OC(C)=O)[C@@H](OC(C)=O)[C@H]7OC(C)=O)[C@]6(C)C5CC[C@]4(C)[C@@H]3[C@@H]2C)[C@@H](O)[C@H]1OC1OC(C)C(O)C(O)C1O (some centres undefined) | -6.87% | – | – | 8.25% [at 11.2 µM] | -6.16% [at 11.2 µM] | – |
| c1ccc(-c2cnn3cc(-c4ccc(OCCN5CCOCC5)cc4)cnc23)cc1 | -17% | inactive | inactive | – | – | – |
| CC1(C)CC[C@]2(C(=O)O)CC[C@]3(C)C(=CCC4[C@@]5(C)C[C@@H](O)[C@H](O)[C@@](C)(CO)C5[C@H](O)C[C@]43C)[C@@H]2C1 (some centres undefined) | -19.8% | inactive | inactive | – | – | – |
| CC(=O)OC1(C)CC(O)C2(O)C=COC(OC3OC(CO)C(O)C(O)C3O)C12 (centres undefined) | -16.8% | inactive | inactive | – | – | – |
| COC(=O)C1(C)c2[nH]c3ccccc3c2CCN1C(=O)CCl (centres undefined) | – | inactive | inactive | – | – | 30.1 µM (active) |
| C/C(=C\CCC(C)(C)O)CCO[C@@H]1O[C@H](CO[C@@H]2O[C@@H](C)[C@H](O)[C@@H](O)[C@H]2O)[C@@H](O)[C@H](O)[C@H]1O | 0% | inactive | inactive | – | – | – |
| COC(=O)C1=COC(OC2OC(CO)C(O)C(O)C2O)C2C(COC(=O)/C=C/c3ccc(O)cc3)C(O)C(O)C12 (centres undefined) | -6.87% | inactive | inactive | – | – | – |
